Assay results taken from PubChem BioAssay (Tox21).
Records with an inconclusive call do not appear. Active and inactive are the calls of the source. Unless noted, the call rests on the fitted dose curve; in most records, active means well fitted curve in the direction sought with a large enough effect in the repeat runs; inconclusive means weak or mixed curves; inactive means no such curve, though single readings can be large; an effect the other way counts as inactive or inconclusive.

Tests used:
[1] = target: Thyrotropin receptor (Homo sapiens) (UniProt P16473); assay: qHTS assay to identify small molecule agonists of the thyroid stimulating hormone receptor (TSHR) signaling pathway (AID 1224843; calls by dose curve; further: nearly all actives have a fitted effect of over 45% in size)
Thyrotropin receptor (Homo sapiens), sequence (P16473 whole entry, looked up): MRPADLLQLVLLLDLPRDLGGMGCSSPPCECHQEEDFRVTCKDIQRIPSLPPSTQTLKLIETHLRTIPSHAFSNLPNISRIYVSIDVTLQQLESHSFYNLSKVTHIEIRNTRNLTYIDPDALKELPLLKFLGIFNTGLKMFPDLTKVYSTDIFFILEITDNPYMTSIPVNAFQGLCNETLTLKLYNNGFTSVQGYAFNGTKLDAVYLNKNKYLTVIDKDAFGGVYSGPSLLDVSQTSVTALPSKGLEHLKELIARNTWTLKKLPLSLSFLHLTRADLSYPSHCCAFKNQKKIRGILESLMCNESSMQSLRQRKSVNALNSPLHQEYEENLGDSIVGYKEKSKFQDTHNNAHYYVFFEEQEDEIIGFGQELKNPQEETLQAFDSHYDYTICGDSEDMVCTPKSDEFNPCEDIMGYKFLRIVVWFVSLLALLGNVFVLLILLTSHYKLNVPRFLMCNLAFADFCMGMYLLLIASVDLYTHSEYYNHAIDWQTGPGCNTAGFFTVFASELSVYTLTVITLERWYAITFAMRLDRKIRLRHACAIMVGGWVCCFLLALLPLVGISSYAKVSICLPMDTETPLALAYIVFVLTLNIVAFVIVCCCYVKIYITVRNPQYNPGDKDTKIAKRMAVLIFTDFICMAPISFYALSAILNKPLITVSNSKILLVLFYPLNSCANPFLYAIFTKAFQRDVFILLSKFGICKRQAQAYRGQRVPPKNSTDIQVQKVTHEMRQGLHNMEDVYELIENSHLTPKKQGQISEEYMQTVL
Procedure, shortened: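 HEK293/TSHR, 800 cells/well; cpd 30 min RT; add cAMP-d2 + anti-cAMP-cryptate, 1 h RT; fluorescence read on plate reader. 15-pt titration, n=3.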

[2] = qHTS assay to identify small molecule agonists of the hypoxia (HIF-1) signaling pathway - cell viability counter screen (AID 1224844; calls by dose curve; further: nearly all actives have a fitted effect of over 50% in size)
Procedure, shortened: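 Same wells as the HIF-1 reporter screen; ME-180 cells carrying HRE-bla, 17 hr treatment at 37C; CellTiter-Glo luminescence read after 30 min at room temperature.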

[3] = qHTS assay to identify small molecule agonists of the hypoxia (HIF-1) signaling pathway (AID 1224846; active means well fitted activation curve with a large enough effect in the signal ratio in the repeat runs, not every such curve was filed as active; the % refers to the signal ratio)
Procedure, shortened: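 In ME-180 cells bearing an HRE-bla construct, 17 h treatment with DMSO-dissolved compounds at 37C was followed by CCF4-AM loading to quantify reporter induction.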

[4] = qHTS assay to identify small molecule agonists of H2AX - cell viability counter screen (AID 1224847; calls by dose curve; further: nearly all actives have a fitted effect of over 30% in size; further: potency means the concentration at half of the fitted maximal effect)
Procedure, shortened: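 Compounds tested at 15 concentrations were incubated 3 hr at 37C with wild-type CHO-K1 cells; cellular ATP-based luminescence (CellTiter-Glo) indicated viability.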

[5] = qHTS assay to identify small molecule antagonists of the estrogen related receptor (ERR) signaling pathway from Tox21 library (AID 1224848); further: nearly all actives have a fitted effect of over 50% in size; further: potency means the concentration at half of the fitted maximal effect
Procedure, shortened: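 Compounds dissolved in DMSO are pin-transferred onto ERR reporter cells (2,000 per well) that have settled for 6 h at 37 C. Plates then incubate 18 h at 37 C before ONE-Glo luciferase reagent and a luminescence read 30 min later.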

[6] = qHTS assay to identify small molecule agonists of the estrogen related receptor (ERR) signaling pathway from Tox21 library (AID 1224849; calls by dose curve; further: nearly all actives have a fitted effect of over 15% in size); conditions: ERR reporter cell line, ONE-Glo luciferase, 18 h; at 92.4 µM (top of the series) unless noted
Procedure, shortened: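 Reporter cells (ERR, NTP source) treated with Tox21 10K compounds 18 h, 37 C. Readout: ONE-Glo luminescence, 30 min RT.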

[7] = qHTS RealTime-Glo MT Cell Viability Assay in HepG2 cells - 24 hour (AID 1224867); further: nearly all actives have a fitted effect of over 50% in size
Procedure, shortened: (§1)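 Cells + NanoLuc/prosubstrate dispensed (600 cells/well) → 5 h at 37 C/5% CO2 → compounds in DMSO transferred → 40 h incubation at 37 C, luminescence read at 0, 8, 16, 24, 32, 40 h.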

[8] = A CellTox Green Cytotoxicity Assay to monitor cytotoxicity in HEK293 cells - 0 hour (AID 1224869); further: nearly all actives have a fitted effect of over 50% in size; further: potency means the concentration at half of the fitted maximal effect
Procedure, shortened: (§2)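 Homogeneous no-lysis format: HEK293 cell suspension mixed with CellTox Green reagent, seeded, incubated 5 h at 37 C/5% CO2, then dosed by pintool with compound in DMSO.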

[9] = qHTS RealTime-Glo MT Cell Viability Assay in HepG2 cells - 40 hour (AID 1224870); further: nearly all actives have a fitted effect of over 50% in size
Procedure, shortened: (§3)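 HepG2 cells (600/well) mixed with RealTime-Glo MT reagent, settled 5 h at 37 C/5% CO2 before compound addition. Nonlytic NanoLuc luminescence from viable-cell prosubstrate reduction read repeatedly during 40 h treatment at 37 C.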

[10] = A CellTox Green Cytotoxicity Assay to monitor cytotoxicity in HEK293 cells - 40 hour (AID 1224871); further: nearly all actives have a fitted effect of over 45% in size; further: potency means the concentration at half of the fitted maximal effect
Procedure, shortened: as §2

[11] = qHTS RealTime-Glo MT Cell Viability Assay in HEK293 cells - 16 hour (AID 1224872); further: nearly all actives have a fitted effect of over 50% in size; further: potency means the concentration at half of the fitted maximal effect
Procedure, shortened: (§4)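 Tox21 10K qHTS, HEK293, 600 cells/well, RealTime-Glo reagent co-dispensed with cells; 5 h preincubation, compound by pintool, 37 C, luminescence at 0–40 h.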

[12] = qHTS RealTime-Glo MT Cell Viability Assay in HepG2 cells - 8 hour (AID 1224873); further: nearly all actives have a fitted effect of over 55% in size
Procedure, shortened: as §3

[13] = qHTS RealTime-Glo MT Cell Viability Assay in HEK293 cells - 40 hour (AID 1224874); conditions: RealTime-Glo luminescence; max response: stronger effect = lower value; further: nearly all actives have a fitted effect of over 50% in size; further: potency means the concentration at half of the fitted maximal effect
Procedure, shortened: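 Measured as luminescence from the same continuously cultured HEK293 wells at successive time points (0, 8, 16, 24, 32, 40 h) after compound addition. Reagent present from seeding; dosing at 5 h; incubation 37 C.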

[14] = A CellTox Green Cytotoxicity Assay to monitor cytotoxicity in HEK293 cells - 24 hour (AID 1224875); further: nearly all actives have a fitted effect of over 45% in size; further: potency means the concentration at half of the fitted maximal effect
Procedure, shortened: as §2

[15] = qHTS RealTime-Glo MT Cell Viability Assay in HepG2 cells - 32 hour (AID 1224877); further: nearly all actives have a fitted effect of over 55% in size
Procedure, shortened: as §1

[16] = A CellTox Green Cytotoxicity Assay to monitor cytotoxicity in HepG2 cells - 24 hour (AID 1224878); further: nearly all actives have a fitted effect of over 45% in size; further: potency means the concentration at half of the fitted maximal effect
Procedure, shortened: (§5)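 Fluorescent DNA-binding dye, 600 HepG2 cells/well, 5 h preincubation then compound in DMSO; same plates read at 0–40 h, 37 C.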

[17] = A CellTox Green Cytotoxicity Assay to monitor cytotoxicity in HepG2 cells - 40 hour (AID 1224879); further: nearly all actives have a fitted effect of over 40% in size; further: potency means the concentration at half of the fitted maximal effect
Procedure, shortened: as §5

[18] = qHTS assay to identify small molecule agonists of H2AX (AID 1224845; active means well fitted activation curve with a large enough effect in the signal ratio in the repeat runs, not every such curve was filed as active; the % refers to the signal ratio)
Procedure, shortened: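 Wild-type CHO-K1 cells, plated overnight, exposed 3hr at 37C to 15 concentrations (0.76% DMSO final). Lysed, then HTRF anti-pH2AX (S139) cryptate and anti-H2AX-d2 antibodies, 24 hr room temperature; 665/620 nm emission read.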

[19] = qHTS RealTime-Glo MT Cell Viability Assay in HEK293 cells - 32 hour (AID 1224868); further: nearly all actives have a fitted effect of over 50% in size; further: potency means the concentration at half of the fitted maximal effect
Procedure, shortened: as §4

[20] = A CellTox Green Cytotoxicity Assay to monitor cytotoxicity in HepG2 cells - 16 hour (AID 1224876); further: nearly all actives have a fitted effect of over 45% in size; further: potency means the concentration at half of the fitted maximal effect
Procedure, shortened: as §5
On the % scale 0 is the no-effect control and ±100 the full control effect.

CCC(C)C1N=C(C)C(C)S1 (stereo unspecified)
inactive: Potency [1] | Potency [2] | outcome [3] | Potency [4] | Potency [5] | activity change, positive = activation [6] -2.96% | outcome [7] | Potency [8] | Potency [9] | Potency [10] | Potency [11] | outcome [12] | max response [13] 6.11% | Potency [14] | Potency [15] | Potency [16] | Potency [17]

NC(=O)c1ccccc1
inactive: Potency [1] | Potency [2] | Potency [18] | Potency [4] | outcome [7] | Potency [19] | Potency [8] | Potency [9] | Potency [10] | Potency [11] | outcome [12] | max response [13] 1.7% | Potency [14] | Potency [15] | Potency [16] | Potency [17]

CC1(C)C(=O)NC(=O)N1CO
inactive: Potency [1] | Potency [2] | outcome [3] | Potency [4] | outcome [7] | Potency [19] | Potency [8] | Potency [9] | Potency [10] | Potency [11] | outcome [12] | max response [13] 9.14% | Potency [14] | Potency [20] | Potency [15] | Potency [16]

CCCCCCCCCC(C)C=O (stereo unspecified)
active: Potency [8] 24.5 µM | Potency [10] 19.5 µM | Potency [14] 21.9 µM | Potency [20] 24.5 µM | Potency [16] 24.5 µM | Potency [17] 24.5 µM
inactive: Potency [1] | Potency [2] | Potency [18] | Potency [4] | outcome [7] | Potency [19] | Potency [9] | Potency [11] | outcome [12] | max response [13] 12% | Potency [15]

CCN(CCCCOC(=O)c1ccc(OC)c(OC)c1)C(C)Cc1ccc(OC)cc1 (stereo unspecified)
inactive: Potency [1] | Potency [2] | Potency [18] | Potency [4] | activity change, positive = activation [6] -16.6% [at 42.5 µM] | outcome [7] | Potency [8] | Potency [9] | Potency [10] | outcome [12] | Potency [14] | Potency [20] | Potency [15]

C/C(=C(\CCO)SS/C(CCO)=C(\C)N(C=O)Cc1cnc(C)nc1N)N(C=O)Cc1cnc(C)nc1N
inactive: Potency [1] | Potency [2] | Potency [18] | Potency [5] | activity change, positive = activation [6] 3.66% [at 42.5 µM] | outcome [7] | Potency [8] | Potency [9] | Potency [10] | outcome [12] | max response [13] 7.21% | Potency [14] | Potency [20] | Potency [15] | Potency [16] | Potency [17]

CCCCCC1CCC(=O)O1 (stereo unspecified)
inactive: Potency [1] | Potency [2] | outcome [3] | Potency [4] | Potency [5] | activity change, positive = activation [6] 4.33% | outcome [7] | Potency [8] | Potency [9] | Potency [10] | Potency [11] | outcome [12] | max response [13] 24.1% | Potency [14] | Potency [15] | Potency [16] | Potency [17]

O=C(O)c1ccccc1[N+](=O)[O-]
inactive: Potency [1] | Potency [2] | outcome [3] | Potency [4] | outcome [7] | Potency [19] | Potency [8] | Potency [9] | Potency [10] | Potency [11] | outcome [12] | max response [13] 24.4% | Potency [14] | Potency [20] | Potency [15] | Potency [16] | Potency [17]

CC1=C(C)C(=O)C(CCCCC#CCCCC#CCO)=C(C)C1=O
active: Potency [4] 49.2 µM | Potency [5] 13.3 µM | Potency [19] 0.674 µM | Potency [11] 0.601 µM | Potency [13] 0.674 µM
inactive: Potency [1] | Potency [2] | outcome [3] | activity change, positive = activation [6] -50.9% [at 42.5 µM] | Potency [8] | Potency [9] | Potency [10] | Potency [14] | Potency [20] | Potency [16]

C/C=C1\[C@H]2C=C(C)C[C@]1(N)c1ccc(=O)[nH]c1C2
inactive: Potency [1] | Potency [2] | Potency [18] | Potency [4] | outcome [7] | Potency [19] | Potency [8] | Potency [9] | Potency [10] | Potency [11] | outcome [12] | max response [13] -2.81% | Potency [14] | Potency [20] | Potency [15] | Potency [16]

Cc1c(Nc2ncccc2C(=O)O)cccc1C(F)(F)F
inactive: Potency [1] | Potency [2] | Potency [18] | Potency [4] | outcome [7] | Potency [19] | Potency [8] | Potency [9] | Potency [10] | Potency [11] | outcome [12] | max response [13] 0.365% | Potency [14] | Potency [20] | Potency [15] | Potency [16]

NC(=O)c1cc[n+](CC2=C(C(=O)[O-])N3C(=O)[C@@H](NC(=O)Cc4cccs4)[C@H]3SC2)cc1
inactive: Potency [1] | Potency [2] | Potency [18] | Potency [4] | outcome [7] | Potency [19] | Potency [8] | Potency [9] | Potency [10] | Potency [11] | outcome [12] | max response [13] 4.75% | Potency [14] | Potency [20] | Potency [15] | Potency [16] | Potency [17]

C=CC(O)CCCCC (stereo unspecified)
inactive: Potency [1] | Potency [2] | Potency [18] | Potency [4] | activity change, positive = activation [6] 1.36% | outcome [7] | Potency [19] | Potency [8] | Potency [9] | Potency [10] | Potency [11] | outcome [12] | max response [13] 0.0439% | Potency [14] | Potency [20] | Potency [15] | Potency [16] | Potency [17]

CCc1c(C)[nH]c2c1C(=O)C(CN1CCOCC1)CC2 (stereo unspecified)
inactive: Potency [1] | Potency [2] | Potency [4] | outcome [7] | Potency [19] | Potency [8] | Potency [9] | Potency [10] | outcome [12] | max response [13] 2.91% | Potency [14] | Potency [20] | Potency [15] | Potency [16] | Potency [17]

O=C(Nc1ccc2c(c1)Cc1ccccc1-2)C(F)(F)F
inactive: Potency [1] | Potency [2] | outcome [3] | Potency [4] | outcome [7] | Potency [8] | Potency [9] | Potency [10] | outcome [12] | Potency [15] | Potency [16] | Potency [17]

Sc1nc(S)nc(S)n1
inactive: Potency [1] | Potency [18] | outcome [3] | Potency [4] | activity change, positive = activation [6] -29.2% [at 42.5 µM] | outcome [7] | Potency [19] | Potency [8] | Potency [9] | Potency [10] | Potency [11] | outcome [12] | max response [13] 5.08% | Potency [14] | Potency [20] | Potency [15] | Potency [16] | Potency [17]
